Measurements from PubChem BioAssay (Tox21).
A number with no mark means an inactive call. Results filed as inconclusive are left out. A call without a number means that no potency is given here. Active and inactive are the calls of the source. Unless noted, calls follow the shape of the dose curve; as a rule, active = well fitted curve in the direction sought with a large enough effect in the repeat runs; inconclusive = weak or mixed curves; inactive = no such curve, though single readings can be large; an effect the other way counts as inactive or inconclusive.

How the values were obtained:
[1] = A CellTox Green Cytotoxicity Assay to monitor cytotoxicity in HepG2 cells - 40 hour (AID 1224879); also: nearly all actives have a fitted effect of over 40% in size; also: potency is read from the fitted curve at half-maximal effect
Procedure, shortened: (§1)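 Fluorescent DNA-binding dye, 600 HepG2 cells/well, 5 h preincubation then compound in DMSO; same plates read at 0–40 h, 37 C.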

[2] = qHTS RealTime-Glo MT Cell Viability Assay in HEK293 cells - 0 hour (AID 1224880); also: top concentration of the series differs between compounds; nearly all actives have a fitted effect of over 45% in size
Procedure, shortened: (§2)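 Measured as luminescence from the same continuously cultured HEK293 wells at successive time points (0, 8, 16, 24, 32, 40 h) after compound addition. Reagent present from seeding; dosing at 5 h; incubation 37 C.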

[3] = A CellTox Green Cytotoxicity Assay to monitor cytotoxicity in HEK293 cells - 32 hour (AID 1224881); also: nearly all actives have a fitted effect of over 40% in size; also: potency is read from the fitted curve at half-maximal effect
Procedure, shortened: (§3)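 Homogeneous no-lysis format: HEK293 cell suspension mixed with CellTox Green reagent, seeded, incubated 5 h at 37 C/5% CO2, then dosed by pintool with compound in DMSO.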

[4] = A CellTox Green Cytotoxicity Assay to monitor cytotoxicity in HepG2 cells - 0 hour (AID 1224882); also: nearly all actives have a fitted effect of over 35% in size; also: potency is read from the fitted curve at half-maximal effect
Procedure, shortened: as §1

[5] = A CellTox Green Cytotoxicity Assay to monitor cytotoxicity in HepG2 cells - 32 hour (AID 1224883); also: nearly all actives have a fitted effect of over 50% in size; also: potency is read from the fitted curve at half-maximal effect
Procedure, shortened: as §1

[6] = A CellTox Green Cytotoxicity Assay to monitor cytotoxicity in HEK293 cells - 8 hour (AID 1224884); also: nearly all actives have a fitted effect of over 35% in size
Procedure, shortened: as §3

[7] = qHTS RealTime-Glo MT Cell Viability Assay in HepG2 cells - 16 hour (AID 1224885); also: nearly all actives have a fitted effect of over 50% in size
Procedure, shortened: (§4)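 Viability was tracked continuously by NanoLuc luminescence from prosubstrate reduced by living HepG2 cells, at successive time points over 40 h of compound exposure. Cells with reagent were preincubated 5 h at 37 °C before compound addition.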

[8] = qHTS RealTime-Glo MT Cell Viability Assay in HEK293 cells - 24 hour (AID 1224886); also: top concentration of the series differs between compounds; nearly all actives have a fitted effect of over 50% in size
Procedure, shortened: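 Viability tracked continuously by luminescence as live cells reduce a prosubstrate for NanoLuc; HEK293 cells preincubated 5 h, compound-treated at 37 C, and read at 0, 8, 16, 24, 32 and 40 h.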

[9] = qHTS RealTime-Glo MT Cell Viability Assay in HEK293 cells - 8 hour (AID 1224887); also: top concentration of the series differs between compounds; nearly all actives have a fitted effect of over 50% in size
Procedure, shortened: as §2

[10] = A CellTox Green Cytotoxicity Assay to monitor cytotoxicity in HEK293 cells - 16 hour (AID 1224888); also: nearly all actives have a fitted effect of over 35% in size
Procedure, shortened: as §3

[11] = qHTS RealTime-Glo MT Cell Viability Assay in HepG2 cells - 0 hour (AID 1224889); also: nearly all actives have a fitted effect of over 50% in size
Procedure, shortened: as §4

[12] = A CellTox Green Cytotoxicity Assay to monitor cytotoxicity in HepG2 cells - 8 hour (AID 1224890); also: nearly all actives have a fitted effect of over 45% in size; also: potency is read from the fitted curve at half-maximal effect
Procedure, shortened: as §1

[13] = qHTS assay to identify small molecule antagonists of the estrogen receptor alpha (ER-alpha) signaling pathway using the BG1 cell line in the presence of 0.1 nM 17-beta-estradiol - cell viability counter screen (AID 1259241); also: nearly all actives have a fitted effect of over 40% in size
Procedure, shortened: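 Viability in VM7Luc4E2 cells after 22 hr compound exposure under 0.1 nM 17beta-estradiol stimulation, by CellTiter-Fluor.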

[14] = qHTS assay to identify small molecule antagonists of the androgen receptor (AR) signaling pathway using the MDA cell line in the presence of 0.5 nM R1881 - cell viability counter screen (AID 1259242); also: nearly all actives have a fitted effect of over 45% in size
Procedure, shortened: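 Human breast carcinoma MDA-kb2 cells, cultured without CO2, receive compounds alongside 0.5 nM (final) R1881 agonist. After 16 hr at 37C, viability is taken as live-cell protease signal.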

[15] = molecular target: Estrogen receptor (Homo sapiens) (UniProt P03372); assay: qHTS assay to identify small molecule antagonists of the estrogen receptor alpha (ER-alpha) signaling pathway using the BG1 cell line in the presence of 0.1 nM 17-beta-estradiol (AID 1259244); also: nearly all actives have a fitted effect of over 50% in size
Estrogen receptor (Homo sapiens), sequence (P03372 whole entry, looked up): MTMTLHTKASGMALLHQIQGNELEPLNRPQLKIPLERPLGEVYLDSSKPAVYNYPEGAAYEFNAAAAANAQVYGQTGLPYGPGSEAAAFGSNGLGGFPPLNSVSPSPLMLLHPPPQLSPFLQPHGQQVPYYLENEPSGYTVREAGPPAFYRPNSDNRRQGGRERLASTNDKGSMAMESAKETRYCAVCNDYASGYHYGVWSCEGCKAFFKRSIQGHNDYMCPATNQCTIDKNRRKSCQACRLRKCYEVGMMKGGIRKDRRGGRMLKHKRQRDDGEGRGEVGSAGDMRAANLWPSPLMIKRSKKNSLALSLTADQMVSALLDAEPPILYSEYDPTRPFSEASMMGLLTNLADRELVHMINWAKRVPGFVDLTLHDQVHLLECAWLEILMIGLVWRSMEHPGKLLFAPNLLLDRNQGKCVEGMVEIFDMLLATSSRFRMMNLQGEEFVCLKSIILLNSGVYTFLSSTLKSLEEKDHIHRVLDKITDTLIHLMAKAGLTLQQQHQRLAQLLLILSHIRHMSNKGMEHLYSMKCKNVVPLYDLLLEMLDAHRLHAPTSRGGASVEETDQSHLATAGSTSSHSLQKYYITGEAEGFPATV
Procedure, shortened: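 Seeding of stripped-serum-adapted VM7Luc4E2 cells, 24 h attachment, compound transfer, then 0.1 nM final 17beta-estradiol; after 22 h incubation, ONE-Glo reagent and luminescence reading.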

[16] = qHTS assay to identify small molecule HDAC inhibitors - cell viability counter screen (AID 1259365)
Procedure, shortened: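 Cytotoxicity was gauged in wild-type HCT-116 cells after a brief 2hr treatment with DMSO-dissolved compounds at 37C and 5% CO2, using CellTiter-Glo luminescence developed for 30min at room temperature.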

[17] = A CellTox Green Cytotoxicity Assay to monitor cytotoxicity in HepG2 cells - 24 hour (AID 1224878); also: nearly all actives have a fitted effect of over 45% in size; also: potency is read from the fitted curve at half-maximal effect
Procedure, shortened: as §1

[18] = molecular target: Androgen receptor (Homo sapiens) (UniProt P10275); assay: qHTS assay to identify small molecule antagonists of the androgen receptor (AR) signaling pathway using the MDA cell line in the presence of 0.5 nM R1881 (AID 1259243); also: nearly all actives have a fitted effect of over 50% in size
Androgen receptor (Homo sapiens), sequence (P10275 whole entry, looked up): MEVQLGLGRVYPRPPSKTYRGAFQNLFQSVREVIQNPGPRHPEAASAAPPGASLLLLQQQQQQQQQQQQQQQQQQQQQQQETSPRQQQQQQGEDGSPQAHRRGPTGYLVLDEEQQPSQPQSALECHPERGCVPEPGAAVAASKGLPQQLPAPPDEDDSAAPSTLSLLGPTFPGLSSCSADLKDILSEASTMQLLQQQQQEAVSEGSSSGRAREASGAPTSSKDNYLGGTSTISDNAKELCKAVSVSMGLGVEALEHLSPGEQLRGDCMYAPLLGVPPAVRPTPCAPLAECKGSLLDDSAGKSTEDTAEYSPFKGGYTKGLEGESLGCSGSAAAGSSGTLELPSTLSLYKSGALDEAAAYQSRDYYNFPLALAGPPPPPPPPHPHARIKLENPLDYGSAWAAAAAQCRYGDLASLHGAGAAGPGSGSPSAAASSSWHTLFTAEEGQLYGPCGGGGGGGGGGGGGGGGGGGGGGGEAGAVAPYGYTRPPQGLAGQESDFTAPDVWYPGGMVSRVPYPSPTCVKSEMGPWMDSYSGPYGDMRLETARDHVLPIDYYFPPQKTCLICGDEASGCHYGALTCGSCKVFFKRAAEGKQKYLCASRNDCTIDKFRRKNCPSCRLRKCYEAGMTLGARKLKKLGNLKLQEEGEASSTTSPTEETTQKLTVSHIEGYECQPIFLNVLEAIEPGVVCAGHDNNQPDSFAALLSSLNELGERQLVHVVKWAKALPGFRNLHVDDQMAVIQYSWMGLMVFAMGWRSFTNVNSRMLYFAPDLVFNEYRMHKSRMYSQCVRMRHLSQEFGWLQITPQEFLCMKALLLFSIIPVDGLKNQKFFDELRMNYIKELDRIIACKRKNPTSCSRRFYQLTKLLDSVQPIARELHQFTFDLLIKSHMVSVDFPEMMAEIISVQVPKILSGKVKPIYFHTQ
Procedure, shortened: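 Cells: MDA-kb2 (MMTV-luc). Stimulus: 0.5 nM R1881. Time: 16 hr, 37C, no CO2. Detection: ONE-Glo luminescence after 30 min at RT.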

[19] = qHTS assay to identify small molecule HDAC inhibitors (AID 1259364)
Procedure, shortened: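 After a 2 hr compound incubation (37C, 5% CO2), HCT-116 cells seeded at 1,500/well the day before received HDAC-Glo reagent; signal read as luminescence after 30 min at room temperature.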

[20] = qHTS assay to identify small molecule phospholipidosis (PLD) inducers (AID 1259344; active = well fitted curve in the direction sought with a large enough effect; an effect the other way counts as inactive or inconclusive)
Procedure, shortened: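 Read-out is LipidTOX Red fluorescence (ex 595/em 615) imaged in HepG2 cells after 24 h compound exposure at 37 C, with Hoechst nuclear counterstain (ex 352/em 461) allowing per-cell normalisation.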

| Compound | Potency [1] | Potency [2] | Potency [3] | Potency [4] | Potency [5] | Potency [6] | outcome [7] | outcome [8] | outcome [9] | Potency [10] | Potency [11] | Potency [12] | outcome [13] | outcome [14] | outcome [15] | outcome [16] | Potency [17] | Potency [18] | Potency [19] | Potency [20] |
| --- | --- | --- | --- | --- | --- | --- | --- | --- | --- | --- | --- | --- | --- | --- | --- | --- | --- | --- | --- | --- |
| Cc1cc(C)c(C)c(C)c1 | inactive | inactive | inactive | inactive | inactive | inactive | inactive | inactive | inactive | inactive | inactive | inactive | inactive | inactive | inactive | inactive |  |  |  |  |
| NNC(=O)OCc1ccccc1 | inactive |  | inactive | inactive | inactive | inactive | inactive | inactive | inactive | inactive | inactive |  | inactive | inactive | inactive | inactive | inactive | inactive | inactive |  |
| CC(C)(C)OC(=O)c1ccccc1C(=O)O | inactive | inactive | inactive | inactive | inactive |  | inactive | inactive | inactive | inactive |  | inactive | inactive | inactive | inactive | inactive | inactive |  | inactive |  |
| COC(C)(C)CC(C)=O | inactive | inactive | inactive | inactive | inactive | inactive | inactive | inactive | inactive | inactive | inactive | inactive | inactive | inactive |  | inactive |  | inactive | inactive |  |
| CC(C)C[P+](C)(CC(C)C)CC(C)C | inactive | inactive |  | inactive | inactive |  | inactive | inactive | inactive | inactive | inactive |  | inactive | inactive | inactive | inactive | inactive |  | inactive |  |
| N#CC1(N)CCCCC1 | inactive | inactive | inactive | inactive | inactive |  | inactive | inactive | inactive | inactive | inactive | inactive |  | inactive | inactive | inactive | inactive |  | inactive |  |
| Cc1nc2ccc(Cl)cc2[nH]1 | inactive | inactive | inactive | inactive | inactive |  | inactive | inactive | inactive | inactive | inactive | inactive |  | inactive | inactive | inactive | inactive |  |  |  |
| COC(=O)N/N=C/c1c[n+]([O-])c2ccccc2[n+]1[O-] | 23.9 µM (active) | inactive | 21.3 µM (active) | 23.9 µM (active) | 23.9 µM (active) |  | inactive | inactive | inactive |  | inactive | 26.8 µM (active) | inactive | inactive | inactive | inactive | 23.9 µM (active) |  | inactive | inactive |
